Read-out in test [1]: UDP glucuronosyltransferase (UGT1A1), UGT1A1 (gene 54658)
Description: LTEA_HepaRG_UGT1A1: Life Technologies and Expression Analysis (LTEA) Assay for UDP glucuronosyltransferase (UGT1A1) using HepaRG (AID 2283538; active = hit-call score of the fitted dose curve at least 0.9, where 1 is the maximum; inactive = score below 0.9). The note with it: mRNA level, 48 h; actives raise or lower the signal. The essentials: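 Differentiated human HepaRG cells in serum-free induction medium were exposed in duplicate for 48 h to eight half-log concentrations up to 100 uM in 0.5% DMSO. UGT1A1 mRNA was quantified by TaqMan qRT-PCR, normalized to ACTB, GAPDH and POLR2A, and fitted bidirectionally against DMSO.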

Read-out in test [2]: UDP glucuronosyltransferase (UGT1A6), UGT1A6 (gene 54578)
As to the kind of experiment: LTEA_HepaRG_UGT1A6: Life Technologies and Expression Analysis (LTEA) Assay for UDP glucuronosyltransferase (UGT1A6) using HepaRG (AID 2283539; active = hit-call score of the fitted dose curve at least 0.9, where 1 is the maximum; inactive = score below 0.9). The settings on record: mRNA level, 48 h; actives raise or lower the signal. The method in brief: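 HepaRG, 48 h post-plating switch to serum-free induction medium; chemical 48 h, 100 uM top, half-log x8, duplicate, 0.5% DMSO. Phenobarbital 1mM induction control. UGT1A6 mRNA by TaqMan qRT-PCR; gain/loss fit vs DMSO.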

Read-out in test [3]: X-box binding protein 1 (XBP1), XBP1 (gene 7494)
As to the kind of experiment: LTEA_HepaRG_XBP1: Life Technologies and Expression Analysis (LTEA) Assay for X-box binding protein 1 (XBP1) using HepaRG (AID 2283540; active = hit-call score of the fitted dose curve at least 0.9, where 1 is the maximum; inactive = score below 0.9). The note with it: mRNA level, 48 h; actives raise or lower the signal. The essentials:
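Transcript levels of XBP1, measured by qRT-PCR and normalised to three housekeeping genes, were fitted bidirectionally relative to 0.5% DMSO controls. Human HepaRG cells received eight-point half-log dilutions from 100 uM for 48 h.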

Test [4] is described as follows: LTEA_HepaRG_LDH_cytotoxicity: Cytotoxicity Assessment in the Life Technologies and Expression Analysis (LTEA) Assay (AID 2283563). The essentials: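 Cells were thawed and plated for 48 h. Medium was then replaced with serum-free induction medium. Chemicals (8 half-log points, maximum 100 uM, 0.5% DMSO) were added in duplicate for 48 h, after which spent medium was assayed for LDH.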

Test [5] in a line: TOX21_p53_BLA_p2_viability: Viability Assessment in the Tox21 HCT-116 p53 Agonism Beta-lactamase Assay, Phase 2 (AID 2283591).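 Also: compound exposure lasted 16 h at 37 °C; actives lower the ATP signal meaning cytotoxicity.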 The method in brief:
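HCT-116 p53-bla cells (4000/well) rested 5 h at 37C, then received compounds in DMSO (217-fold dilution) for 16 h at 37C, 5% CO2. After the CCF4 read, CellTiter-Glo was added; ATP luminescence was read after 30 min at room temperature.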

The target in test [6] is Cellular tumor antigen p53 (Homo sapiens) (UniProt P04637). Description: TOX21_p53_BLA_p2_ratio: Tox21 HCT-116 p53 Agonism Beta-lactamase Assay, Ratio, Phase 2 (AID 2283592). The method in brief: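 HCT116 p53-bla; 4000 cells/well; 5 h pre-incubation; cpd in DMSO, 217-fold dilution; 16 h 37C/5% CO2; CCF4-AM 2 h RT; Ex 405, Em 460/530 ratio; DMSO = baseline; positive fitting direction.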

Test [7] is described as follows: TOX21_p53_BLA_p3_viability: Viability Assessment in the Tox21 HCT-116 p53 Agonism Beta-lactamase Assay, Phase 3 (AID 2283593).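 Also: cells exposed to compound for 16 h before reading.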 The method in brief:
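HCT-116 cells (4000/well) rested 5 h at 37C, then got DMSO compounds by pin tool (217-fold dilution) for 16 h at 37C, 5% CO2. After the bla read, CellTiter-Glo was added and luminescence read at 30 min, room temperature.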

For test [8], the target named is Cellular tumor antigen p53 (Homo sapiens) (UniProt P04637). As to the kind of experiment: TOX21_p53_BLA_p3_ratio: Tox21 HCT-116 p53 Agonism Beta-lactamase Assay, Ratio, Phase 3 (AID 2283596). The essentials:
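HCT116 p53-bla cells (4000/well) given compound in DMSO (217-fold dilution) after 5 h, incubated 16 h at 37C. CCF4-AM substrate 2 h at room temperature; 460/530 nm emission ratio, gain fitted against DMSO.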

Test [9] is described as follows: TOX21_p53_BLA_p4_viability: Viability Assessment in the Tox21 HCT-116 p53 Agonism Beta-lactamase Assay, Phase 4 (AID 2283597).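 Also: hits lower the luminescence signal meaning cytotoxicity.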 The essentials: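 Cells plated, 5 h pre-incubation; DMSO compounds pinned (217-fold dilution); 16 h, 37C/5% CO2; CCF4-AM 2 h RT; CellTiter-Glo 30 min RT; luminescence read.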
The target of test [10] is Cellular tumor antigen p53 (Homo sapiens) (UniProt P04637). Description: TOX21_p53_BLA_p5_ratio: Tox21 HCT-116 p53 Agonism Beta-lactamase Assay, Ratio, Phase 5 (AID 2283599). The method in brief: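 HCT-116 cells carrying a p53-inducible beta-lactamase reporter were seeded at 4000 cells/well and dosed after 5 h with compound in DMSO (217-fold dilution). After 16 h at 37C, CCF4-AM substrate was added for 2 h, and the 460/530 nm emission ratio was scored as gain-of-signal versus DMSO.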

Test [11] is described as follows: TOX21_p53_BLA_p5_viability: Viability Assessment in the Tox21 HCT-116 p53 Agonism Beta-lactamase Assay, Phase 5 (AID 2283600). The essentials: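 4000 cells/well; 5 h pre-incubation; DMSO compounds pin-transferred, 217-fold dilution; 16 h, 37C/5% CO2; CCF4-AM 2 h RT; CellTiter-Glo 30 min RT; luminescence.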
In test [12] the target is Cellular tumor antigen p53 (Homo sapiens) (UniProt P04637). As to the kind of experiment: TOX21_p53_BLA_p4_ratio: Tox21 HCT-116 p53 Agonism Beta-lactamase Assay, Ratio, Phase 4 (AID 2283601). The essentials: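 HCT116 cells carrying an inducible beta-lactamase reporter were plated at 4000 cells/well, rested 5 h, then exposed to compounds in DMSO (217-fold dilution) for 16 h at 37C. CCF4-AM substrate was loaded 2 h at room temperature; 460/530 nm emission ratio scored gain-of-signal versus DMSO.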

A short description of test [13]: Tanguay_ZF_120hpf_MORT_legacy: (Legacy) Oregon State University Tanguay Lab 120 Hour Post-fertilization zebrafish Assay for Mortality (AID 2283633). The method in brief: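 5D WT zebrafish, chorion removed 4 hpf; 1 embryo/well from 6 hpf; static exposure to 120 hpf, 28C, dark, sealed. Final DMSO 0.64%. Readout: binary mortality, brightfield, 24 + 120 hpf; DMSO as negative control.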

Test [14] is described as follows: Tanguay_ZF_120hpf_YSE_legacy: (Legacy) Oregon State University Tanguay Lab 120 Hour Post-fertilization zebrafish Assay for Yolk Sac Edema (AID 2283634).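 As to AC50: actives raise the incidence of yolk sac edema above the DMSO baseline.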 The essentials:
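Dechorionate (pronase, 4 hpf) → place one 6 hpf embryo per well → static compound exposure, sealed and foil-covered, 28C, to 120 hpf → record yolk sac edema as present or absent. Final DMSO 0.64%.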

Test [15] in a line: Tanguay_ZF_120hpf_AXIS_legacy: (Legacy) Oregon State University Tanguay Lab 120 Hour Post-fertilization zebrafish Assay for Body Axis Malformation (AID 2283635).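 As to AC50: potency for an increased fraction of larvae scored with body axis malformation.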 The method in brief: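 Chorion is removed with pronase at 4 hpf, then single 6 hpf embryos are dosed (final DMSO 0.64%) and held statically at 28C in sealed, foil-covered plates. At 120 hpf body axis malformation is recorded as present or absent.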

Test [16] can be described thus: Tanguay_ZF_120hpf_EYE_legacy: (Legacy) Oregon State University Tanguay Lab 120 Hour Post-fertilization zebrafish Assay for Eye Malformation (AID 2283636).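 Also: binary presence or absence of eye malformation scored by brightfield in 120 hpf larvae.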 The method in brief:
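Dechorionated wild-type Tropical 5D zebrafish embryos were exposed statically from 6 hpf, one per well, to 120 hpf at 28C in sealed, foil-covered plates with 0.64% DMSO. Eye malformation was scored present/absent by brightfield microscopy against DMSO controls.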

A short description of test [17]: Tanguay_ZF_120hpf_JAW_legacy: (Legacy) Oregon State University Tanguay Lab 120 Hour Post-fertilization zebrafish Assay for Jaw Malformation (AID 2283638).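 As to AC50: active means more embryos with jaw malformation than DMSO controls.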 The method in brief: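 Steps: dechorionate 4 hpf embryos (pronase); plate 1/well at 6 hpf; add test chemical, 0.64% DMSO final; seal, cover, hold at 28C statically to 120 hpf; score jaw defect presence/absence microscopically. Dead embryos not scored.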

Test [18] is described as follows: Tanguay_ZF_120hpf_OTIC_legacy: (Legacy) Oregon State University Tanguay Lab 120 Hour Post-fertilization zebrafish Assay for Otic Vesicle Malformation (AID 2283639). The essentials: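 Tropical 5D wild-type zebrafish embryos were exposed statically in sealed, foil-covered plates at 28C until 120 hpf, with 0.64% (vol/vol) DMSO final. Otic vesicle malformation was scored present/absent by brightfield microscopy, with DMSO as baseline.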

Test [19] in a line: ATG_XTT_Cytotoxicity: Cytotoxicity Assessment in the Attagene TRANS-FACTORIAL HepG2 Assay (AID 2283584). The method in brief:
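Cells: human HepG2, transiently transfected with MRTU reporter constructs. Exposure 24 h. Readout: XTT, cell number. Baseline/neg ctrl DMSO; loss-of-signal scored.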

A short description of test [20]: Tanguay_ZF_120hpf_SNOU_legacy: (Legacy) Oregon State University Tanguay Lab 120 Hour Post-fertilization zebrafish Assay for Snout Malformation (AID 2283637). The method in brief:
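Tropical 5D wild-type zebrafish embryos, dechorionated with pronase at 4 hpf, were exposed singly from 6 hpf to 120 hpf statically at 28C in 0.64% DMSO. Snout malformation was scored present/absent by brightfield microscopy, fitted against DMSO.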

Among the data in PubChem BioAssay (EPA / NIEHS) are outcome and AC50 values, retold here.

By AC50 is commonly meant the concentration at which the activity in the assay is half-maximal.

Records with an inconclusive call do not appear. The source made the active and inactive calls. The calls were made as follows, unless noted: active = hit-call score of the fitted dose curve at least 0.9, where 1 is the maximum; inconclusive = response in the unintended direction; inactive = score below 0.9.

Cellular tumor antigen p53 (Homo sapiens), sequence (P04637 whole entry, looked up): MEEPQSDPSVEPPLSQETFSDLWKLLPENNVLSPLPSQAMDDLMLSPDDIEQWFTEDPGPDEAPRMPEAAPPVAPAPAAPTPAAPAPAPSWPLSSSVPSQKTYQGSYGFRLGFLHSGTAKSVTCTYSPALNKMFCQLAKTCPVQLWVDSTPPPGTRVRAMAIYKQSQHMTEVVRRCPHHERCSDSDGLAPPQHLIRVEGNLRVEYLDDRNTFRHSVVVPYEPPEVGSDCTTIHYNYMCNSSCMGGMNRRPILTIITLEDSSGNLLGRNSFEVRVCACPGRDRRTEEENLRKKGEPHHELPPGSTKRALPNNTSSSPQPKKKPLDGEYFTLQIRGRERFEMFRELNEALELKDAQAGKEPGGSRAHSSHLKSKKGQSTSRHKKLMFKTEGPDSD

In the case of `O=c1ccc(=O)[nH][nH]1`, the compound was classed as inactive in test [1], in [2], in test [3], in test [4], in test [5] and in test [6]. In addition, the compound was called inactive in test [7], in test [8], in test [9], in test [10], in test [11] and in test [12]. In addition, the call in test [13], in test [16], in test [17] and in [18] was inactive. Besides, the AC50 in test [14] is 25.4 µM (active); in [15], 51.7 µM (active).
With `CCCOc1nn(C(=O)NS(=O)(=O)c2ccccc2C(=O)OC)c(=O)n1C`, the compound was classed as inactive in [1], in [2], in [3], in test [4], in test [10] and in [12]. Moreover, the result in test [13], in [14], in test [16], in test [17] and in [18] was inactive.
For the compound `CNC(=O)ON=C(SC)C(=O)N(C)C`, the compound was called inactive in test [1], in test [2], in test [3], in test [4], in test [5] and in test [6]. In addition, the compound was called inactive in test [7], in [8], in test [9], in [10], in test [11] and in test [12]. The result in test [13], in test [14], in test [15], in [16], in [17] and in [18] was inactive.
For `CCOP(=O)(NC(C)C)Oc1ccc(SC)c(C)c1` (configuration not stated), the AC50 in test [1] is 50 µM (active); in test [14], 24.8 µM (active); in test [15], 22.1 µM (active); in test [16], 14.6 µM (active); in test [20], 20.9 µM (active); in test [17] it was 21.6 µM (active). Moreover, the result in test [2], in [4], in test [19], in test [5], in [6] and in test [7] was inactive. For the same compound, the result in test [8], in test [9], in test [10], in test [11], in [12] and in [13] was inactive. Moreover, in test [18], the result was inactive.
In the case of `CON=C(C(=O)OC)c1ccccc1CON=C(C)c1cccc(C(F)(F)F)c1`, the concentration at half-maximal activity (AC50) was 6.06 µM (active) in [1]; 1.25 µM (active) in test [6]; 3.12 µM (active) in test [8]; 2.24 µM (active) in test [10]; 7.29 µM (active) in test [14]; 5.22 µM (active) in test [16]. For the same compound, the half-maximal activity concentration (AC50) in [20] was 4.07 µM (active); in test [17] it was 5.3 µM (active). Also, the compound was classed as inactive in [2], in test [3], in test [4], in [5], in test [7] and in test [9]. Also, the outcome in test [11], in test [13], in test [15] and in test [18] was inactive.
As to `Cc1nn(-c2cc(NS(C)(=O)=O)c(Cl)cc2Cl)c(=O)n1C(F)F`, the AC50 in test [1] is 18.4 µM (active). The result in test [2], in test [3], in [4], in test [6], in test [8] and in [9] was inactive. In addition, the call in test [11], in test [13], in test [14], in [15], in test [16] and in test [17] was inactive. Moreover, the call in test [18] was inactive.
With `CCOP(=S)(OCC)OC(Cl)C(Cl)(Cl)Cl` (configuration not stated), the AC50 in test [1] is 30.7 µM (active). The result in [2], in [3], in test [4], in test [6], in test [7] and in [8] was inactive. The call in test [11], in test [13], in test [14], in test [15], in [16] and in [17] was inactive. Besides, the compound was classed as inactive in test [18].
